Results filed as inconclusive are left out. A number with no mark means an inactive call. Calls of active or inactive are those of the source. Calls come from the whole dose curve; as a rule, active = well fitted curve in the direction sought with a large enough effect; inconclusive = small, poorly fitted or top-dose-only effect, or another doubt; inactive = no such curve, though single readings can be large; an effect the other way counts as inactive or inconclusive.
Tested on: Tov112D
Assay: Primary qHTS to identify gynecologic anti-cancer compounds using libraries of approved drugs and bioactive compounds (AID 1345084); note: nearly all actives have a fitted effect of over 55% in size; note: potency is the fitted concentration of half-maximal effect
Conditions: Gynecologic cancer cell panel viability, ATPlite luminescence, 48 h; series mostly up to 57.5 µM; activity change, negative = cytotoxicity: at the top concentration
Method in brief: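 Cells, 1,000 per well, were allowed to settle for 16 h at 37 C before compound addition. Five concentrations were tested for 48 h, and viability was read by ATPlite luminescence after 15 min at room temperature.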
% is set by controls: 0 for no effect and ±100 for the full control effect.

Question: With `OC(CN1CCN(c2cccc(Cl)c2)CC1)C(c1ccccc1)c1ccccc1` (stereo unspecified) as the molecule, how does the “activity change, negative = cytotoxicity” value read?
Answer: Its value is -7.7%.

Question: With `c1ccc2[nH]c(-c3cscn3)nc2c1` as the molecule, how does the “activity change, negative = cytotoxicity” value read?
Answer: Its value is -22%.

Question: Which “activity change, negative = cytotoxicity” value does the source give for `CN(C)CCCC1(c2ccc(F)cc2)OCc2cc(C#N)ccc21` (stereo unspecified) here?
Answer: Its value is -5.02%.

Question: For `CC[C@]1(O)C[C@H]2CN(CCc3c([nH]c4ccccc34)[C@@](C(=O)OC)(c3cc4c(cc3OC)N(C=O)[C@H]3[C@@](O)(C(=O)OC)[C@H](OC(C)=O)[C@]5(CC)C=CCN6CC[C@]43[C@@H]65)C2)C1`, which Potency is on record?
Answer: Its Potency is 0.178 µM (active).

Question: Which Potency does the source give for `Cc1ccc(Nc2nccc(N(C)c3ccc4c(C)n(C)nc4c3)n2)cc1S(N)(=O)=O` here?
Answer: The Potency was “inactive”.

Question: For `O=C(O)c1cccnc1Nc1cccc(C(F)(F)F)c1`, which “activity change, negative = cytotoxicity” value is on record?
Answer: Its value is -20.9%.

Question: Which Potency does the source give for `Clc1ccc(C(Cn2ccnc2)OCc2c(Cl)cccc2Cl)c(Cl)c1` (stereo unspecified) here?
Answer: Its Potency is “inactive”.

Question: For `COCCCN1CCC(NC(=O)c2cc(Cl)c(N)c3c2OCC3)CC1`, which “activity change, negative = cytotoxicity” value is on record?
Answer: The value was -0.0758%.

Question: For `Cc1cccc(C)c1OCC(=O)N[C@@H](Cc1ccccc1)[C@@H](O)C[C@H](Cc1ccccc1)NC(=O)[C@H](C(C)C)N1CCCNC1=O`, which “activity change, negative = cytotoxicity” value is on record?
Answer: The value was 7.2%.

Question: Which “activity change, negative = cytotoxicity” value does the source give for `CCCCN(CCCC)CCC(O)c1cc2c(Cl)cc(Cl)cc2c2cc(C(F)(F)F)ccc12` (stereo unspecified) here?
Answer: The value was -21.6%.

Question: Which “activity change, negative = cytotoxicity” value does the source give for `CCCCCCCCOc1ccccc1C(=O)Nc1ccc(C(=O)OCC[N+](C)(CC)CC)cc1` here?
Answer: Its value is -10%.

Question: Which “activity change, negative = cytotoxicity” value does the source give for `CC1Cc2ccccc2N1NC(=O)c1ccc(Cl)c(S(N)(=O)=O)c1` (stereo unspecified) here?
Answer: The value was 5.86%.

Question: For `CN(C)[C@@H](CCOc1cccc2ccccc12)c1ccccc1`, which “activity change, negative = cytotoxicity” value is on record?
Answer: Its value is -3.4%.

Question: For `Cc1nc2n(c(=O)c1CCN1CCC(c3noc4cc(F)ccc34)CC1)CCCC2`, which “activity change, negative = cytotoxicity” value is on record?
Answer: The value was -9.37%.

Question: For `O=C(NCC1CCCCN1)c1cc(OCC(F)(F)F)ccc1OCC(F)(F)F` (stereo unspecified), which “activity change, negative = cytotoxicity” value is on record?
Answer: The value was -16.3%.

Question: Which Potency does the source give for `CC(C)Oc1ccc2c(=O)c(-c3ccccc3)coc2c1` here?
Answer: Its Potency is 20 µM (active).

Tested on: not listed separately
Assay: Drug repurposing screens with cells derived from glioblastoma tumor samples (AID 1345199); note: nearly all actives have a fitted effect of over 40% in size
Conditions: GBM patient neurospheres viability, ATP luminescence, 48 h; at 20 µM (top of the series); tumour line C
Method in brief: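 Four patient lines of CD133+ GBM neurospheres were screened at several concentrations; hits were retested in those lines plus three slower-growing GBM lines, using 48-hour treatment and ATP-based viability.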

Question: Which activity, negative = cell killing does the source give for `Nc1cc(C(Cl)=C(Cl)Cl)c(S(N)(=O)=O)cc1S(N)(=O)=O` here?
Answer: The activity, negative = cell killing was -2.9%.

Question: Which activity, negative = cell killing does the source give for `Clc1ccc(C(Cn2ccnc2)OCc2c(Cl)cccc2Cl)c(Cl)c1` (stereo unspecified) here?
Answer: The activity, negative = cell killing was -9.14%.

Question: With `CCCCN(CCCC)CCC(O)c1cc2c(Cl)cc(Cl)cc2c2cc(C(F)(F)F)ccc12` (stereo unspecified) as the molecule, how does the activity, negative = cell killing read?
Answer: The activity, negative = cell killing was -14%.

Question: With `CC1Cc2ccccc2N1NC(=O)c1ccc(Cl)c(S(N)(=O)=O)c1` (stereo unspecified) as the molecule, how does the activity, negative = cell killing read?
Answer: The activity, negative = cell killing was 27.9%.

Same assay, conditions: GBM patient neurospheres viability, ATP luminescence, 48 h; at 45.9 µM (top of the series); tumour line B

Question: For `CCC(C)(Oc1ccc(C2(c3ccc(OC(C)(CC)C(=O)O)cc3)CCCCC2)cc1)C(=O)O` (stereo unspecified), which activity, negative = cell killing is on record?
Answer: Its activity, negative = cell killing is -15.2%.

Question: Which activity, negative = cell killing does the source give for `Cc1ccc(C(=O)c2cc(O)c(O)c([N+](=O)[O-])c2)cc1` here?
Answer: The activity, negative = cell killing was -17.5%.

Question: Which activity, negative = cell killing does the source give for `O=C(O)CCNC(=O)c1ccc(N=Nc2ccc(O)c(C(=O)O)c2)cc1` here?
Answer: The activity, negative = cell killing was -6.99%.

Question: With `COC(=O)N[C@H](C(=O)N[C@@H](Cc1ccccc1)[C@@H](O)CN(Cc1ccc(-c2ccccn2)cc1)NC(=O)[C@@H](NC(=O)OC)C(C)(C)C)C(C)(C)C` as the molecule, how does the activity, negative = cell killing read?
Answer: The activity, negative = cell killing was -0.919%.

Question: With `Nc1cc(C(Cl)=C(Cl)Cl)c(S(N)(=O)=O)cc1S(N)(=O)=O` as the molecule, how does the activity, negative = cell killing read?
Answer: Its activity, negative = cell killing is -15.5%.

Question: For `Cc1cc2c(s1)Nc1ccccc1N=C2N1CCN(C)CC1`, which activity, negative = cell killing is on record?
Answer: The activity, negative = cell killing was -20.2%.

Question: Which activity, negative = cell killing does the source give for `c1ccc2[nH]c(-c3cscn3)nc2c1` here?
Answer: Its activity, negative = cell killing is -26.3%.

Question: Which activity, negative = cell killing does the source give for `Cc1ccc(Nc2nccc(N(C)c3ccc4c(C)n(C)nc4c3)n2)cc1S(N)(=O)=O` here?
Answer: The activity, negative = cell killing was -23.7%.

Question: With `O=C(O)c1cccnc1Nc1cccc(C(F)(F)F)c1` as the molecule, how does the activity, negative = cell killing read?
Answer: Its activity, negative = cell killing is -15.9%.

Question: Which activity, negative = cell killing does the source give for `Cc1cccc(C)c1OCC(=O)N[C@@H](Cc1ccccc1)[C@@H](O)C[C@H](Cc1ccccc1)NC(=O)[C@H](C(C)C)N1CCCNC1=O` here?
Answer: The activity, negative = cell killing was -15.7%.

Question: For `CC1Cc2ccccc2N1NC(=O)c1ccc(Cl)c(S(N)(=O)=O)c1` (stereo unspecified), which activity, negative = cell killing is on record?
Answer: The activity, negative = cell killing was 9.62%.

Question: Which activity, negative = cell killing does the source give for `Cc1nc2n(c(=O)c1CCN1CCC(c3noc4cc(F)ccc34)CC1)CCCC2` here?
Answer: Its activity, negative = cell killing is -28.4%.

Same assay, conditions: GBM patient neurospheres viability, ATP luminescence, 48 h; at 45.9 µM (top of the series); tumour line D

Question: With `CCC(C)(Oc1ccc(C2(c3ccc(OC(C)(CC)C(=O)O)cc3)CCCCC2)cc1)C(=O)O` (stereo unspecified) as the molecule, how does the activity, negative = cell killing read?
Answer: The activity, negative = cell killing was -12.5%.

Question: Which activity, negative = cell killing does the source give for `O=C(O)CCNC(=O)c1ccc(N=Nc2ccc(O)c(C(=O)O)c2)cc1` here?
Answer: Its activity, negative = cell killing is -11.2%.

Question: With `COC(=O)N[C@H](C(=O)N[C@@H](Cc1ccccc1)[C@@H](O)CN(Cc1ccc(-c2ccccn2)cc1)NC(=O)[C@@H](NC(=O)OC)C(C)(C)C)C(C)(C)C` as the molecule, how does the activity, negative = cell killing read?
Answer: Its activity, negative = cell killing is -29.7%.

Question: For `Nc1cc(C(Cl)=C(Cl)Cl)c(S(N)(=O)=O)cc1S(N)(=O)=O`, which activity, negative = cell killing is on record?
Answer: Its activity, negative = cell killing is 2.04%.

Question: For `Cc1cc2c(s1)Nc1ccccc1N=C2N1CCN(C)CC1`, which activity, negative = cell killing is on record?
Answer: Its activity, negative = cell killing is -20.6%.

Question: Which activity, negative = cell killing does the source give for `CC[C@]1(O)C[C@H]2CN(CCc3c([nH]c4ccccc34)[C@@](C(=O)OC)(c3cc4c(cc3OC)N(C=O)[C@H]3[C@@](O)(C(=O)OC)[C@H](OC(C)=O)[C@]5(CC)C=CCN6CC[C@]43[C@@H]65)C2)C1` here?
Answer: Its activity, negative = cell killing is -44.9%.

Question: With `O=C(O)c1cccnc1Nc1cccc(C(F)(F)F)c1` as the molecule, how does the activity, negative = cell killing read?
Answer: Its activity, negative = cell killing is -4.12%.

Question: For `Cc1cccc(C)c1OCC(=O)N[C@@H](Cc1ccccc1)[C@@H](O)C[C@H](Cc1ccccc1)NC(=O)[C@H](C(C)C)N1CCCNC1=O`, which activity, negative = cell killing is on record?
Answer: The activity, negative = cell killing was -27.5%.

Question: For `CC1Cc2ccccc2N1NC(=O)c1ccc(Cl)c(S(N)(=O)=O)c1` (stereo unspecified), which activity, negative = cell killing is on record?
Answer: The activity, negative = cell killing was -0.642%.

— PubChem BioAssay (NCATS)
